These entries were drawn from the full list.
aSyn UTR act: Activators via SNCA 5'UTR binding, MLPCN | alpha-synuclein 5'UTR reporter, activators screen | activity score, % (tested at 7.5 µM), hits read low | 300,000 tested, 7.1% active | AID 1814, 2009; in the data active = activity score below about -60%
A number is an active result; 0 = inactive.

SMILES	aSyn UTR act
Cc1ccc(C(=O)NC(=S)NCC2CCCO2)cc1 (stereo not given)	-147.0
COc1ccc(NC(=O)c2ccc3ccccc3n2)cc1S(=O)(=O)N1CCCCC1	-122
Cc1ccc(NC(=S)NC(=O)c2ccc(Br)o2)c(C)c1	-181.0
Cc1cccc(NC(=O)CSc2nccn2Cc2ccco2)c1C	-80.5
CC(C)(C)S(=O)(=O)c1cnc2c(-c3ccsc3)cnn2c1N	-74
CCOc1ccc(-c2ccc(SC)nn2)cc1	0
O/N=C/c1ccn(-c2ccc(Br)cc2)c1	-84
O=C(CSCc1ccco1)c1cccs1	-174
O=C(Cc1ccc(Cl)cc1)N1CCc2ccccc2C1	-160
CCc1sc(C(=O)Nc2nccs2)cc1C	-122.6
O=C(COC(=O)/C=C/c1ccccc1[N+](=O)[O-])NC1CCS(=O)(=O)C1 (stereo not given)	-108
COc1ccccc1C(=O)C1CCCN(C(=O)Nc2ccccc2F)C1 (stereo not given)	-64.1
Cc1ccc(N/N=C/c2ccc(N3CCOCC3)cc2)cc1C	-95.7
O=C(/C=C/c1ccc2c(c1)OCO2)Nc1nncs1	-115.1
CSc1nc2ccc(NC(=O)CSc3nnc(N)s3)cc2s1	-119
COc1ccc(/C=C/C(=O)c2ccc(NC(=O)c3cccs3)cc2)cc1OC	-93.6
FC(F)(F)c1cccc(-c2ccc(-c3csnn3)o2)c1	-85
CN1CCN(c2nc(-c3ccc(Br)cc3)nnc2-c2ccccc2)CC1	-123.4
Cn1nnc2cc(C(=O)Nc3ccccc3F)ccc21	-111.5
Cc1cccc(-c2nc(-c3ccncc3)no2)c1	-68
O=C(NC(=S)NCCC1=CCCCC1)c1ccc(Br)o1	-115
Nc1nnc(-c2cc3ccccc3oc2=O)s1	-115.8
CCCN1CCC(=NNc2ccc(S(=O)(=O)N3CCOCC3)cc2[N+](=O)[O-])CC1	0
O=C(Cc1ccc([N+](=O)[O-])cc1)N/N=C/c1ccc([N+](=O)[O-])o1	0
COC(=O)c1ccc(N=Cc2c(-c3ccccc3)[nH][nH]c2=O)cc1	-216
SMILES	aSyn UTR act
Nc1nn2cc(-c3ccc(Br)cc3)nc2c2ccccc12	-164.5
O=C1N=c2ccccc2=C1c1sc(Nc2cccc(O)c2)nc1O	-90.5
COc1ccc(N2Nc3n[nH]c(N)c3N2)cc1	-72.8
Cc1nn2cc(-c3ccc(Cl)cc3)cnc2c1Cl	-144.4
CCOc1ccc(N/C=C\C(=O)c2ccc3c(c2)OCO3)cc1	-89
COc1ccc(NC(=O)c2cnn(-c3ccccc3)c2C)cc1OC	-153
Cc1cc(C)c(C(CC(=O)c2cccs2)C(C#N)C#N)c(C)c1 (stereo not given)	-189
O=C(COc1cc(F)ccc1[N+](=O)[O-])Nc1cccc(Br)c1	-71
O=C(N/N=C/c1ccc2c(c1)OCO2)c1ccc2c(c1)OCO2	-91.3
O=c1c2c(nc3c(-c4ccc(Cl)cc4)c[nH]n13)CCCC2	0
COc1ccc(-c2csc(NC3=NCCCCC3)n2)cc1	-91
COc1ccc(C(=O)n2c(N)nc3ccccc32)cc1OC	-177
CCN1CCN(c2cc(C)c3cc(NC(=O)c4ccc(Br)o4)ccc3n2)CC1	-84.5
COc1ccc(Cl)cc1NC(=O)c1cc(-c2ccccc2O)n[nH]1	-118
COc1ccccc1OCC(=O)Nc1ccc2c(c1)OCCO2	-89
Cc1sc2nc3ccc(N4CCCC4)nn3c(=O)c2c1C	-170.8
O=C(/C=C/c1cccc(Cl)c1)Nc1ncccn1	-76
Cc1cc(C)n(-c2nc3ccccc3c(=O)n2OCC(=O)OCc2ccccc2)n1	0
O=C(Nc1ccc(F)cc1)c1ccc2snnc2c1	-92
CCN(CC)c1ccc(NC(=O)c2ccccc2F)cc1	-411
Cc1ccc(-c2nc3cc(C)ccc3o2)cc1	0
CC(=O)Oc1ccc2occ(C(=O)c3ccccc3)c2c1	-134.3
Oc1c(C=C2N=c3ccccc3=N2)sc(=S)n1-c1ccc(F)cc1	-64.6
O=C(CS(=O)(=O)c1c[nH]c2ccccc12)Nc1ccc2c(c1)OCCO2	-84.7
Cc1ccc(-c2csc(=S)[nH]2)cc1	-113.3
SMILES	aSyn UTR act
COc1ccc(-c2cn(Cc3ccc(C)cc3)nn2)cc1	-107.6
COc1ccc(Cl)cc1C(=O)Nc1cccnc1Cl	-77.7
Cc1ccc(NCCC(=O)c2ccc(Cl)cc2)cc1C	-99
Cc1ocnc1C(=O)Nc1ccc(Cl)cc1	-166.9
O=C(NC(=S)Nc1cc([N+](=O)[O-])ccc1Cl)c1ccccc1	-85.3
COc1ccc(NCc2nnc(SCC(=O)c3ccc(OC)cc3)n2C)cc1	-127
CC1CCN(C(=O)c2ccc3c(Cl)c4c(nc3c2)CCCC4)CC1	-71
CC(C)=CC(=O)Nc1nnc(C(C)C)s1	-119
COc1ccccc1-c1cc(C(=O)Nc2cc(C)on2)no1	-146.1
Cc1ccccc1N/N=C1\CCCNC1=O	-100
O=C(Nc1ccon1)c1ccc(OC2CCCC2)cc1	-102.1
O=C(/C=C/c1ccc2c(c1)OCCCO2)c1ccccc1O	-311.3
CCN(CC)C(=O)c1cc(-c2ccc(Br)cc2)on1	-152.4
COc1cc(Cn2c(-c3nonc3N)nc3ccccc32)ccc1C	0
COc1ccc(-c2nc(-c3cccc(C)c3)nc(N3CCN(C)CC3)c2C#N)cc1	0
Cc1ccc(N/C=C2\C(=O)C3(C)CCC2C3(C)C)cc1C (stereo not given)	-63
COc1ccc(C(=O)O/N=C(\N)c2ccccc2)cc1	-82
NC(=O)CSc1nc(C2CC2)nc2sc3c(c12)CCCC3	-109
CN1CCN(CCCNC(=O)c2cc3c(=O)n(C)c4ccccc4c3s2)CC1	-74
CC(=O)Nc1nc2ccccc2n1Cc1ccccc1Cl	0
Cc1ccc(CNC(=O)/C=C/c2cccs2)cc1	-184.5
Cc1ccsc1C(=O)N/N=C/C=C/c1ccccc1[N+](=O)[O-]	-138
Nc1cc(-c2ccc(Br)cc2)nn1Cc1ccccc1	-196.3
CC(=O)c1c(C)[nH]c(C(=O)Nc2cc(C)cc(C)c2)c1C	-78
Cn1ccc(C(=O)Oc2ccc(C(=O)Nc3ccc(F)cc3F)cc2)n1	-122
SMILES	aSyn UTR act
COc1ccc(N/N=C(/N=Nc2nc(C)cc(=O)[nH]2)c2ccccc2)cc1	0
COC(=O)c1cc2c(s1)-c1ccc(OC)cc1CC2	-211.7
Cc1cc(C(=O)N/N=C/c2cccc3ccccc23)c(C)o1	-62
COc1cccc(NC(=O)Nc2cccs2)c1	-80
O=C(Nc1nc2ccccc2[nH]1)c1ccccc1F	0
Cc1ccc(N=Nc2cc(C)ccc2O)c(C)c1	-215
CC(C)COCc1ccc(O)c2ncccc12	0
N#C/C(=N\Nc1ccccc1)C(=N)N1CCCCC1	-78
O=C(NC(=S)Nc1ccccc1)c1cccs1	-147.2
CC1CCC2(CC1)NC(=O)N(CC(=O)Nc1ccc3c(c1)OCCO3)C2=O (stereo not given)	-100

Screening results deposited in PubChem BioAssay by Broad Institute.
